Source: PubChem BioAssay
The list is not random: actives were taken first. Their share in the collection is about 4.6%.
TRHR PAM: TRH receptor (human) allosteric enhancement; AID 493056; P34981; 360,000 tested, 0.66% active; TRHR cells, fluo-8 calcium fluorescence, EC20 TRH enhancement; enhancement, % at 2 µM; in the data active = enhancement above about 30%
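Enhancer read-out: after compound pinning and an initial kinetic agonist-mode read, an EC20 of TRH (10 nM final) was injected and fluo-8 calcium signal (Ex 480/Em 530) followed at 1 s/cycle for 100 cycles in TRHR-expressing cells.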
D1 antag: human D1 dopamine receptor antagonism. HEK293 TREx D1 cells, calcium flux, dopamine EC80; active compounds read low. AID 504652. activity change, negative = inhibition, % at 10 µM. P21728. 360,000 tested, 3.2% active; in the data active = activity change below about -30%
Target sequence (P21728 whole entry, looked up): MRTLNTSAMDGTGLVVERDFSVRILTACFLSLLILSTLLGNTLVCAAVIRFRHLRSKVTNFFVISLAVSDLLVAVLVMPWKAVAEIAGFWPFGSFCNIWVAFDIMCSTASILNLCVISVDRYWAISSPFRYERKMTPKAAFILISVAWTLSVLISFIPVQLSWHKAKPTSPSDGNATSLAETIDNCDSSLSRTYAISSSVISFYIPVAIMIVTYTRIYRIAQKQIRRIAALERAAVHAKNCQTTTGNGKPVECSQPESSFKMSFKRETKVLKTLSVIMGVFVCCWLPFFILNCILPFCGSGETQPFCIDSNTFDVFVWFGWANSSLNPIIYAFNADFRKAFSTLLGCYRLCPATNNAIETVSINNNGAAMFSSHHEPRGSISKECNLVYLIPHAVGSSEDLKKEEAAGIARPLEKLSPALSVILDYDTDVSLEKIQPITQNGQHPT
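Calcium flux readout: force-coupled, inducible Hek293 Trex D1 line, cells induced overnight at 30 C with tetracycline, dye-loaded 30–90 min at RT. Antagonism scored against EC80 dopamine challenge given 180 s after compound.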
TRHR ag: agonists of human TRH receptor | TRHR cells, calcium flux fluo-8, FDSS agonist mode | activation, % at 2 µM | P34981 | 360,000 tested, 0.18% active
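In this calcium-flux screen, cells bearing human TRHR are dye-loaded with fluo-8, baselined for 10 cycles, then exposed to library compounds; positive kinetic calcium responses during the agonist phase mark hits, with TRH as control.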
D1 agonist: agonists of human D1 dopamine receptor; P21728; activation, % at 2 µM; HEK293 T-REx D1 cells, calcium flux, agonist mode; 360,000 tested, 1% active; AID 504660
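Tetracycline-induced HEK293 TREx D1 cells, force-coupled to calcium signalling, were dye-loaded with a no-wash calcium kit. Compound was pin-added after a 10 s baseline. Fluorescence was read kinetically at 1 cycle/s for 180 s, with calcium rises flagged as agonism.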
D1 PAM: potentiators of human D1 dopamine receptor | potentiation, % at 10 µM | HEK293 TREx D1 cells, calcium flux, dopamine EC20 potentiation | P21728 | 360,000 tested, 0.036% active; in the data active = potentiation above about 30%
Hits are given with their value; – = inactive; · = no result given. Cut-off read from the data, not from the text of the source, unless noted: active = activation above about 30%; inactive = the rest.

SMILES	TRHR PAM	D1 antag	TRHR ag	D1 agonist	D1 PAM
COC(=O)c1nnn(-c2cccc(Cl)c2)c1C(=O)OC	–	–	–	–	–
Cc1ccc(S(=O)(=O)Nc2cccc(C(=O)N3CCC(C(N)=O)CC3)c2)cc1	–	–	–	–	–
CC(C)CSc1ccccc1NC(=O)c1sc2nc(-c3ccncc3)ccc2c1N	–	-31	–	–	–
Cc1ccc(S(=O)(=O)c2cc3c(=O)n4ccccc4nc3n(Cc3ccco3)c2=N)cc1	–	-32	–	–	–
O=[N+]([O-])c1ccccc1/C=C/CN1CCCCC1	–	–	–	–	–
COc1ccc(CC(=O)NCc2nc3cccnc3n2Cc2ccc(C)cc2)cc1	–	–	–	–	–
O=C(Nc1c[nH]c2c(Cl)cccc2c1=O)N1CCN(c2ccccn2)CC1	31	–	–	–	–
Nc1cc(Nc2ccc(Br)cc2)nc(N)n1	–	–	–	–	–
CCCC(C)C(=O)Nc1ccc(Cl)cn1 (stereo unspecified)	–	-34	–	–	–
Cc1ccc(-n2nc(CO)c(C(=O)NC(C)c3ccccc3)n2)cc1C (stereo unspecified)	–	–	–	–	–
Cc1ccc(C)c(NC(=S)NCc2ccccc2)c1	–	-36	–	–	–
Cc1cc(C)cc(NC(=O)Cn2c(=O)n(-c3cc(C)cc(C)c3)c(=O)c3oc4ccccc4c32)c1	–	–	–	–	–
Cc1cc(C)cc(-n2c(SCC(=O)NCc3ccco3)nc3ccccc3c2=O)c1	–	·	–	–	–
COc1cccc(CC(=O)OCC(=O)NC(Cc2ccccc2)C(C)=O)c1 (stereo unspecified)	–	–	–	–	–
Cc1ccc(CSc2nc3ccc(NC(=O)COc4ccccc4)cc3s2)cc1	–	–	–	–	–
O=C(NCCc1ccccc1)c1ccc(CSc2nc3ccncc3n2Cc2ccccc2)cc1	–	-31	–	–	–
Cc1ccc(-c2nc(CN3CCCC(C(=O)N4CCOCC4)C3)c(C)o2)cc1 (stereo unspecified)	–	-34	–	–	–
Cc1ccc(C[C@H](C(=O)O)N2C(=O)c3ccc(C(=O)O)cc3C2=O)cc1	–	–	–	–	–
COc1cc(Cl)c(C)cc1NS(=O)(=O)c1c(C)nc2sccn2c1=O	–	-44.5	–	–	–
Cc1cccc(N2CCN(C(c3ccncc3)c3nnnn3C(C)(C)C)CC2)c1C (stereo unspecified)	–	-40	–	–	–
O=C(CCc1ccccc1)N/N=C\c1cc2c(cc1Br)OCO2	–	-31	–	–	–
Cc1ccc(S(=O)(=O)CCC(=O)Nc2ccc(Br)cc2C)cc1	–	–	–	–	–
Cc1cc2[nH]c(=O)c3ccccc3n2n1	–	-71.6	–	–	–
COc1ccccc1N1CCN(C(=O)CSc2nc3ccccc3nc2N2CCCCC2)CC1	–	–	–	–	–
Cc1ccc(C)c(Nc2nc(-c3cccnc3)cs2)c1	–	-39	–	–	–
SMILES	TRHR PAM	D1 antag	TRHR ag	D1 agonist	D1 PAM
CCN(C(=O)c1sc2nc3n(c(=O)c2c1C)CCCC3)c1ccccc1F	–	-37	–	35	–
Cc1ccc2[nH]c(=O)c(CN(Cc3ccccc3)C(=S)NCCCN(C)C)cc2c1	33.7	–	–	–	–
CCOC(=O)c1ccc(N/C=C\C(=O)c2cccc(OC)c2)cc1	–	-46	–	–	–
C=C(C)c1cccc(C(C)(C)NC(=O)N2CCN(C)CC2)c1	–	–	–	–	–
C=CCN(c1ccc(F)cc1)S(=O)(=O)c1cc(C(=O)OCC(=O)N(C)C2CCS(=O)(=O)C2)ccc1Cl (stereo unspecified)	–	–	–	–	–
Fc1cc(F)cc(Nc2nc(NC3CCCC3)nc(C3CO3)n2)c1 (stereo unspecified)	–	-37	–	74	–
CCSc1nnc(NC(=O)Cc2ccc(OC)c(OC)c2)s1	–	-33	–	–	–
